# Assay outcomes (PubChem)
# AHR act: activators of human aryl hydrocarbon receptor; P35869; AID 2796; 2.5% of 320,000 active; activation, % at 5 µM; AHR-responsive luciferase reporter cells, luminescence; in the data active means activation above about 47%;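 further: 0% = vehicle wells and 100% = reference agonist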
# HIF act: HIF pathway transcriptional activation | U2OS HRE-luciferase reporter, luminescence; normalized: DMSO 0%, desferrioxamine 100% | activation, % at 7.5 µM (by protocol) | 0.32% of 300,000 active | AID 1910;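 active means mean activation of at least 10% of the iron chelator positive control signal, with at least half of replicates also reaching 10%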
# PLCb3 inh: blocks human PLC-beta3 enzyme activity. Q01970. Purified PLC-beta3, fluorogenic substrate, fluorescence. inhibition, % at 12.2 µM. 0.18% of 370,000 active; in the data active means inhibition above about 11%;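 further: 0% = median of compound wells on plate and 100% = full blocker control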
# HGIII-sPLA2 inh: Inhibits HGIII-sPLA2 liposome hydrolysis, primary screen; Q9NZ20; QFRET BODIPY PC-A2 liposome hydrolysis, fluorescence; inhibition, % at 12.2 µM; 0.56% of 370,000 active;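 active means inhibition above mean plus 3 SD of compounds lying within the high and low control bounds, cut at about 19% in these data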;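 further: 0% = median of test compound wells and 100% = no enzyme DMSO wells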
# Target sequence (Q9NZ20 whole entry, looked up): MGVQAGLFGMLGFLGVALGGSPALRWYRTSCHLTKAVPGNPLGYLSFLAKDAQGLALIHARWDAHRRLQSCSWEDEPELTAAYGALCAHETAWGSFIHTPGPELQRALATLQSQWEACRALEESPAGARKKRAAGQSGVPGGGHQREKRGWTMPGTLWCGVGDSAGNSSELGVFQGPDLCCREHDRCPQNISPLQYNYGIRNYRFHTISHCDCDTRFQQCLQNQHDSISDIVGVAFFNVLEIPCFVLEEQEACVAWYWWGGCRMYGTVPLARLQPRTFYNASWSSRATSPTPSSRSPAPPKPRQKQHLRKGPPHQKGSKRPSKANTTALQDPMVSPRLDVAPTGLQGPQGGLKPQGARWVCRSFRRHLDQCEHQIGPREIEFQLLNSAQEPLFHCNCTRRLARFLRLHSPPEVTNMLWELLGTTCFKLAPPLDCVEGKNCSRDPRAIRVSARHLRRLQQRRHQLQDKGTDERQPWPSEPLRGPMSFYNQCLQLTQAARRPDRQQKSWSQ
# PLCg1 inh: PLC-gamma1 (human) inhibition, primary screen | purified PLC-gamma1, fluorogenic substrate, fluorescence | inhibition, % at 12.2 µM | 0.84% of 370,000 active; in the data active means inhibition above about 9.5%
# CR mimetic SO: caloric restriction mimetics inhibiting age-related superoxide in yeast. S. cerevisiae aged cells, superoxide DHE fluorescence; hits give low values. superoxide response (% of plate mean), % at 10 µM. 0.18% of 330,000 active. AID 2690;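 active means superoxide response under a set limit, about three screen SD below normal, cut at about 65% in these data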;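 further: yeast aged for seven days with compound at 30 °C before DHE staining; 100% = average MFI of all compound-treated wells on the plate with controls excluded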
# AHR act confirm: human AHR activation, confirmation; 87% of 2,300 active; shares compounds with AHR act; human cells, AHR-responsive luciferase reporter, luminescence; AID 2845; activation, % at 9 µM; in the data active means activation above about 49%;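 further: HepG2 hepatoma cells carrying a DRE-driven firefly luciferase reporter; 0% = vehicle wells and 100% = reference agonist wells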
# PXR act counter: activates human PXR in AHR activator counter-screen | shares compounds with AHR act | cell-based PXR reporter, luciferase luminescence | activation, % at 11.6 µM | 88% of 2,300 active; in the data active means activation above about 11%;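 further: human hepatoma DPX-2 cells expressing full-length human PXR; 0% = DMSO and 100% = reference agonist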
# * hit, by the source's call; . = not tested or not shown. Shown are actives, neighbours in structure and some others; about 3.9% of the full set was active somewhere.
SMILES,AHR act,HIF act,PLCb3 inh,HGIII-sPLA2 inh,PLCg1 inh,CR mimetic SO,AHR act confirm,PXR act counter
CCn1c(C)c(C(C)=O)c(N2CCN(c3ccc(OC)cc3)CC2)nc1=S,86*,0,-3,-8,-1,115,38,26*
COc1ccc(NC(=O)c2cc3c([nH]c4ccccc43)c(C)n2)cc1,85*,0,-1,-2,-3,126,88*,15*
S=c1[nH]nc(-c2cc(-c3ccccc3)n[nH]2)n1/N=C/c1cccs1,132*,0,-6,5,3,90,128*,39*
c1ccc(-c2csc3nnc(SCc4ccc5c(c4)OCO5)n23)cc1,84*,0,1,-3,-2,93,48*,130*
COc1ccccc1NC(=O)c1sc2nc(-c3ccco3)ccc2c1N,106*,1,.,.,.,108,95*,21*
COc1cccc(-c2cnc(C(O)c3cccc(F)c3)[nH]2)c1 (stereo not given),.,.,-1,-5,2,.,.,.
O=C(NCc1ccccc1F)C1CCCN(c2cnccn2)C1 (stereo not given),24,0,-37,11,-18,75,.,.
CC1(C(=O)NC2CCCC2)CCC(=O)N1Cc1ccccc1 (stereo not given),2,0,-1,0,-1,67,.,.
N#CC(C#N)=C1C=CC=CN1/C(=C\c1ccco1)C(=O)c1ccccc1,19,.,-32,1,-28,92,.,.
Cc1ccc(NCc2nc3ccccc3n2C)cc1,80*,3,-4,7,2,99,66*,12*
CC(=O)c1ccc(C(=O)Nc2sc3c(c2C(N)=O)CCN(Cc2ccccc2)C3)cc1,5,0,-51,-12,-47,93,.,.
CCc1noc(C)c1C(=O)Nc1nc(-c2ccc(F)cc2)c(C)s1,95*,0,-6,3,1,102,85*,28*
C/C(=N\NC(=O)c1ccncc1)c1cc2ccccc2o1,12,0,2,5,4,112,.,.
Cc1ccc(NC(=O)CSCC(=O)NCCc2ccccc2)c(C)c1,1,.,-4,0,-2,114,.,.
CCOc1ccc(/C=N/NC(=O)c2cc3c(OC)cc(OC)cc3[nH]2)cc1OC,85*,-1,-484,-42,-339,105,86*,21*
O=C(CN1CCN(Cc2ccccc2Cl)CC1)N/N=C\c1ccccc1F,.,.,2,-1,2,.,.,.
C[n+]1c2n(c3ccccc31)N=C(c1ccccc1)CS2,69*,1,3,1,2,90,52*,32*
Clc1ccc(-c2nc3ncccn3c2Cl)cc1,87*,1,.,.,.,120,148*,55*
O=C(Nc1cccc2nsnc12)c1ccc2c(c1)OCO2,118*,2,-136,1,-106,95,127*,30*
COc1ccc(-c2[nH]c(-c3ccccc3)nc2SCC(=O)Nc2nccs2)cc1,109*,.,1,0,2,95,78*,42*
COC(=O)[C@]12C[C@H](CC(=O)N3CCN(C(=O)C4CC4)CC3)C(=O)N(Cc3ccc4c(c3)OCO4)C1=C[C@H](C(C)C)O[C@@H]2C1CC1,.,.,1,-7,1,.,.,.
Cc1c(C)c2c(OCC(=O)NCC3CCC(C(=O)O)CC3)cc3c(c2oc1=O)CCC(C)(C)O3 (stereo not given),.,.,-228,-1,-177,.,.,.
Cc1ccc(C(=O)Nc2nc(-c3ccccn3)cs2)s1,10,.,-31,7,-16,99,.,.
O=C(N/N=C\c1ccc2c(c1)OCO2)c1cncc(Br)c1,104*,0,-22,8,-8,112,80*,10*
Cc1c(C(=O)N/N=C/C(C)C)[nH]c2c([N+](=O)[O-])cccc12,86*,1,3,4,-4,136,39,10*
SMILES,AHR act,HIF act,PLCb3 inh,HGIII-sPLA2 inh,PLCg1 inh,CR mimetic SO,AHR act confirm,PXR act counter
CC[C@@H](CCCc1ccc(OC)cc1)CCC(=O)N(c1ccccc1)c1ccccc1,.,.,0,-4,0,.,.,.
O=C(CSc1nnc(-c2cccnc2)n1-c1ccccc1)Nc1ccc2c(c1)OCCO2,.,.,2,3,3,.,.,.
C=CCc1cccc(/C=N/NC(=O)CNc2ccccc2)c1O,90*,0,-11,9,-11,110,69*,47*
Cc1cccc(-c2sc(Nc3ccccc3)n[n+]2-c2ccccc2)c1,108*,.,3,-2,-2,99,50*,132*
Nc1nc(-c2cccnc2)nc2sc3c(c12)CCCC3,118*,1,-278,-4,-267,107,90*,72*
Cc1ccc(C)c(Nc2nc(-c3cccnc3)cs2)c1,82*,1,-2,-7,0,99,90*,26*
CN1[C@@H](Cc2ccccc2)COc2cccc(N3CCSCC3)c2S1(=O)=O,.,.,-10,3,-5,.,.,.
COC1=C[C@H](C(=O)NCc2ccc(OC)cc2)C(C)C(c2ccccc2)CC1=O (stereo not given in full),.,.,-3,-3,2,.,.,.
CC(C)=CC(=O)Nc1ccc(Cl)cc1,2,2,-4,13,3,75,.,.
Cc1cc(C)nc(Nc2cccc3ccccc23)n1,131*,-17,-6,-1,-1,97,109*,19*
COc1ccc(N2C(=O)CSC23C(=O)N2CCCc4cccc3c42)cc1 (stereo not given),-1,0,-1,1,3,100,.,.
COc1ccccc1-c1nnc(-c2ccc(C)cc2)o1,81*,3,-2,-5,1,116,123*,39*
c1cncc(-c2nc(-c3ccc4c(c3)OCO4)cs2)c1,95*,3,-44,-3,-37,112,80*,27*
O=C(NCCCn1ccnc1)c1cc(-c2cccs2)on1,143*,38*,3,-4,5,84,458*,46*
Cn1c(CNc2ccc(Br)cc2)nc2ccccc21,108*,5,-4,13,1,91,185*,48*
CC(=O)c1cccc(NC(=O)c2cnn3c(C)cc(C)nc23)c1,.,.,1,11,1,.,.,.
O=[N+]([O-])c1ccc(CN2[C@H](COCc3ccccc3)C=CS2(=O)=O)cc1,.,.,1,-2,0,.,.,.
Cc1cc(C)n(-c2nc3c(c(=O)[nH]c(=O)n3C)n2CCc2ccccc2)n1,133*,.,-2,5,6,98,84*,67*
